FMDV Renilla: Primary qHTS Assay for Foot and Mouth Disease Virus Antivirals against NCGC Sytravon and CBC Compound Libraries: Renilla Luciferase Signal; FMDV replicon cells, Renilla luciferase signal; Potency, µM (top dose mostly 57.5 µM), for the others: at the top dose activity change, negative = inhibition, most hits filed as inhibitors; 120,000 compounds, 0.32% hits; AID 1745857, 2022; further: nearly all actives have a fitted effect of over 55% in size
FMDV FLuc: Primary qHTS Assay for Foot and Mouth Disease Virus Antivirals against NCGC Sytravon and CBC Compound Libraries: Firefly Luciferase Signal. Potency, µM (doses to about 57.5 µM), for the others: at the highest dose activity change, negative = inhibition, usual class: inhibitors. 120,000 compounds, 0.23% hits. FMDV antiviral cell assay, firefly luciferase signal; further: nearly all actives have a fitted effect of over 60% in size
Active calls of the source: *; ? = inconclusive; ! = not active in a repeat; [ ] = remark or other dose. The list is not random: actives were taken first. Their share in the collection is about 0.51%. The call rests on the fitted dose curve. On the % scale 0 is the no-effect control and ±100 the full control effect; potency means the concentration at half of the fitted maximal effect.

SMILES	FMDV Renilla	FMDV FLuc
Cc1nc(N2CCCC2)ncc1C(=O)NCc1ccc(F)cc1	10%	7%
CCOc1ccc(N2C(=O)c3n[nH]c(-c4ccco4)c3C2c2cccnc2)cc1 (stereo not drawn)	3%	0%
Fc1ccc(SCCSc2nnc(-c3ccccc3F)n2C2CC2)cc1	-8%[1.06 µM]	31%
Cc1ccccc1OCC(=O)Nc1ccc2nc(SCCOc3ccccc3)sc2c1	-1%	-11%
CC(C)CCn1c(C2CC(=O)N(Cc3ccc(F)cc3)C2)nc2ccccc21 (stereo not drawn)	18µM*	18µM*
Cc1cc(N2CCCC2)nc(Nc2ccc(NS(=O)(=O)c3ccc(Br)cc3)cc2)n1	-17%	32µM*
N#Cc1c(NC(=O)c2ccnn2C(F)F)sc2c1CCCC2	3.2µM*	?
CC(C)(C)c1ccc(NC(=O)c2ccc(CN3CCCC3=O)cc2)cc1	22µM*	?
Cc1cccc(N2CCN(C(=O)CCCCn3c(=O)[nH]c4ccsc4c3=O)CC2)c1C	-28%	14µM*
O=C1c2c(O)ccc(O)c2C(=O)c2c(NCCNCCO)ccc(NCCNCCO)c21	?	28µM*
COc1ccccc1C(=O)Nc1nc(-c2ccc(Br)cc2)ns1	-4%	-3%
CCN(c1ccc2sc(C(=O)NCCC(C)C)cc2c1)S(C)(=O)=O	25µM*	?
COc1ccc(N2CCN(S(=O)(=O)c3csc(C(N)=O)c3)CC2)cc1	-15%	-8%
COc1cc(C=C2CCC/C(=C\c3ccc(O)c(OC)c3)C2=O)ccc1O	?	22µM*
O=[N+]([O-])c1ccccc1/C=N/Nc1ccc(S(=O)(=O)Nc2ccc(Cl)cc2)cc1[N+](=O)[O-]	181%	-11%
O=C(Nc1ccc(Br)cc1)c1ccc(F)c(S(=O)(=O)N2CCc3ccccc32)c1	?	11µM*
CCc1ccc(-c2noc(CN3CCCc4c(C(=O)NC(C)C)cccc43)n2)cc1	7%	21%
CCNC(=O)NC(=O)C(C)Oc1ccc(C(=O)c2ccc(Cl)cc2)cc1 (stereo not drawn)	?	13µM*
O=CN1CCN(C(C(=O)O)c2cn(CC(=O)O)c3ccc(Br)cc23)CC1 (stereo not drawn)	-12%	4%
CCc1ccc(-c2nc(CSCC(=O)NCCCOC)c(C)o2)cc1	-23%	25µM*
Cc1sc2nc(SCc3ccc(F)cc3)n(CCCN3CCOCC3)c(=O)c2c1C	2%	1%
COc1ccc(OC)c(NC(=O)c2nc3nc(C)cc(C(F)F)n3n2)c1	4%	16%
Cc1cccc(NC(=O)CSc2nc3ccc(NC(=O)COc4ccccc4C)cc3s2)c1	5µM*	?
Cc1sc2ncnc(N3CCCCC3)c2c1-c1ccc(Cl)cc1	-11%	-4%
CCOCCCNC(=O)CSCc1nc(-c2ccc(C)cc2)oc1C	9%	9%
SMILES	FMDV Renilla	FMDV FLuc
Cc1cc(OCc2n[nH]c(=S)n2CC2CCCO2)cc(C)c1Cl (stereo not drawn)	7%	91%
Cc1cccc(-c2nnc(SCCC(=O)O)o2)c1	-9%	1µM*
O=S(=O)(c1ccc2oc3ccc(S(=O)(=O)N4CCCCCC4)cc3c2c1)N1CCCCCC1	14%	20%
COc1ccc(NC(=O)COc2ccccc2Cl)c2cccnc12	10µM*	11µM*
CCOc1ccc(NC(=O)c2cccc(CN3CCCC3=O)c2)cc1	-3%	73%
CC(=O)c1ccc(S(=O)(=O)N2CCn3cccc3C2c2ccc(F)c(F)c2)cc1 (stereo not drawn)	23%	-9%
O=C(NCC1(c2ccccc2)CCCC1)c1cc2c(Cl)nc3ccccc3c2s1	-10%	-10%
CCOC(=O)c1ccc(Oc2c(C(F)(F)F)oc3cc(O)ccc3c2=O)cc1	25µM*	?
COc1ccccc1Nc1nc(N)c(C(=O)c2c(C)cc(C)cc2C)s1	25%	15%
CC(=O)c1ccc(NC(=O)c2cccc(NC(=O)N3CCSc4ncccc43)c2)cc1	-9%	3.2µM*
O=C(CN1C(=O)NC2(CCCC2)C1=O)Nc1cccc2cccnc12	6%	14%
COc1ccc(CC(=O)Nc2ccc3nc(Nc4ccc(OC)cc4)cc(C)c3c2)cc1	0%	?
CN(C(=O)Cc1c[nH]c2ccccc12)c1nc2ccccc2s1	-16%	-5%
Cc1cc(N2CCOCC2)nc(N2CCN(C(=O)Nc3ccccc3)CC2)n1	-4%	0%
Cc1ccc(Cl)cc1-n1ncc2c(N3CCN(Cc4ccccc4)CC3)ncnc21	35µM*	22µM*
COc1ccc(-c2nc(SCc3cc(=O)c4cccc(Cl)c4[nH]3)n[nH]2)cc1	11µM*	?
CC1OC(OC2CCC3(C=O)[C@H]4CCC5(C)C(C6=CC(=O)OC6)CCC5(O)[C@@H]4CCC3(O)C2)C(O)C(O)C1O (stereo partly drawn)	-75%	-79%
C/C(=N\NC(N)=S)c1cccc([N+](=O)[O-])c1	1%	0%
OCCCCCCCCCCCCCCCO	-12%	-6%
N#Cc1ncn(Cc2coc(-c3ccc(Cl)cc3)n2)n1	-27%	11%
Cc1ccccc1CNC(=O)CCNC(=O)C1CCCC1	-9%	9%
CCOC(=O)C1=C(C)OC(N)=C(C(=O)OC(C)C)C12C(=O)Nc1ccc(Br)cc12 (stereo not drawn)	71%[1.06 µM]	?
COC(=O)C1CN(Cc2ccc(OC)cc2)CCS(=O)(=O)N1Cc1ccc(C(F)(F)F)cc1 (stereo not drawn)	?	32µM*
CCOc1ccccc1Oc1ccc(CNC(=O)Nc2cccnc2)cn1	-16%	14%
O=C(Nc1ccccc1C(F)(F)F)c1cc2ccccn2n1	25%	145%
SMILES	FMDV Renilla	FMDV FLuc
Cc1nc(SCC(=O)Nc2ccc3ccccc3c2)oc1C	?	0%
CCOc1ccc(S(=O)(=O)Nc2cccc(CC)c2)c2cccnc12	123%	8%
Cn1c(=O)c2c(ncn2Cc2cccc3ccccc23)n(C)c1=O	5.6µM*	?
CCn1c(=O)c2sccc2n(CC(=O)N(C)c2ccccc2)c1=O	-1%	6%
C=CCNC(=S)Nc1ccc(Cl)cc1Cl	1%	43%
COc1ccc(CNC(=O)Cn2c(=O)oc3cc(S(=O)(=O)N4CCCC4)ccc32)cc1	-8%	16%
Cc1ccc2[nH]c(=O)c(CN(C)C(=O)c3ccc(C(C)(C)C)cc3)cc2c1	4%	9%
CCOCc1ccc(CNC(=O)c2nccnc2N)cc1	25µM*	?
CCOc1ccc(Cn2cnc3c2c(=O)n(C)c(=O)n3C)cc1OCC	11µM*	13µM*
COc1cccc(C(=O)NCC(=O)NCc2ccc3cc(OC)ccc3c2)c1	1%	-23%
Cc1cc(C)c([N+](=O)[O-])cc1[N+](=O)[O-]	-12%	9%
COc1ccc(OC(=O)c2ccc(OC)c(Br)c2)cc1	29%	0%
CCN(CC)c1nc2ccccc2nc1C(=O)Nc1ccccc1Cl	6%	13%
COc1ccc(NC(=O)COc2ccccc2C)c2cccnc12	14µM*	?

Assay outcomes deposited in PubChem by National Center for Advancing Translational Sciences (NCATS).
